Screening results deposited in PubChem by ICCB-Longwood Screening Facility, Harvard Medical School.
Polio RdRp inh – poliovirus RdRp elongation inhibitors, primary screen, biochemical, fluorescence polarization, total intensity; Genome polyprotein (Poliovirus type 1 (strain Mahoney)), P03300; % elongation, % (compound at 16.7 µg/mL); 150,000 compounds, 0.66% hits; AID 588519, 2011; poliovirus polymerase elongation; hits give low values; in the data active = % elongation below about 90%
Target sequence (P03300 1749-2209 limits assumed): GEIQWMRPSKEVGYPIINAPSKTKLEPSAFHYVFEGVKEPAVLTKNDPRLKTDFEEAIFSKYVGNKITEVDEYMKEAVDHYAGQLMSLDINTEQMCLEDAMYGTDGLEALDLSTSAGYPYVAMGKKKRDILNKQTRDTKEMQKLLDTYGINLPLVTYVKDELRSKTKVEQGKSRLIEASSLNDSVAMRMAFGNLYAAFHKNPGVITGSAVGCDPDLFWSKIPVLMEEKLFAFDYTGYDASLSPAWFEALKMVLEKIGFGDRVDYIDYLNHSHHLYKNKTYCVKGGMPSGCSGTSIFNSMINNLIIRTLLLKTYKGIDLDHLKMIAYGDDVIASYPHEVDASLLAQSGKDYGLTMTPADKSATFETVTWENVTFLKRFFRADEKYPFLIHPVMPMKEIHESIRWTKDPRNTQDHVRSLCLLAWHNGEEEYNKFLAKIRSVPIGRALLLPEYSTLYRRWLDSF
Mtb MenB inh – M. tuberculosis MenB inhibitors, primary screen, biochemical, absorbance | 1,4-dihydroxy-2-naphthoyl-CoA synthase (Mycobacterium tuberculosis (strain ATCC 25618 / … | MenB enzyme assay, absorbance read-out | 100,000 compounds, 0.43% hits | inhibition, % (no concentration beside the values); in the data active = inhibition above about 21%, passing the limit was not always enough
Mtb MbtI inh – MbtI salicylate synthase inhibitors, primary screen, biochemical, fluorescence intensity. purified MbtI enzyme, fluorescence intensity read-out. inhibition, % (test concentration not listed). 100,000 compounds, 0.89% hits. AID 493033, 2011; in the data active = inhibition mostly above about 56%, no sharp cut-off; inactive = mostly below about 77%
AID504770 – growth inhibition of E. coli YBA685, primary screen, V. cholerae RctB inhibitors; E. coli YBA685 rctB-dependent plasmid, OD600 growth, 3 h; hits give low values; z-score (concentration not given with the values); 130,000 compounds, 0.27% hits; AID 504770, 2011; in the data active = z-score below about -2, passing the limit was not always enough
An asterisk follows results filed as active; nt = not tested or not shown; ! = a repeat was not active. This is a sample that favours compounds with a hit; in the whole collection about 1.5% have one here.

SMILES	Polio RdRp inh	Mtb MenB inh	Mtb MbtI inh	AID504770
O=C(O)C1CSC(c2cccnc2)=N1 (stereo not given)	nt	nt	2	1.5
N#C/C(=C(/O)C(F)(F)F)c1nc2ccccc2s1	nt	nt	nt	-0.45
Cc1cccc(NC(=O)CN(C2=NC3CS(=O)(=O)CC3S2)c2ccccc2)c1 (stereo not given)	99	-66	4	0.7
COc1ccc(Cl)cc1NC(=O)c1sc(=S)n(C)c1N	72*	-24	88*	-0.35
COc1cc(OC)c(C2=NOC(C(=O)Nc3cc(C)n(CC(=O)NCc4ccco4)n3)C2)cc1Cl (stereo not given)	104	-28	-18	-0.2
Cn1cc(NC(=O)N(Cc2ccco2)CC2CCCO2)c2ccccc2c1=O (stereo not given)	82*	-27	-13	0.1
O=C(CSc1nnc(-c2ccc(Cl)cc2Cl)n1Cc1ccco1)c1ccc[nH]1	110	44*	18	2.1
COc1ccc(N2C(=O)C=CC2=O)cc1OC	100	nt	94*	-0.55
O=c1c(O)c(-c2ccc(F)cc2)oc2cc(Cl)ccc12	103	-11	-14	2
CO[C@@]12[C@@H]3NC3CN1C1=C(C(=O)C(N)=C(C)C1=O)[C@@H]2COC(N)=O (stereo not given in full)	100	0	-12	-5.2*
c1ccc(CNCc2cccn2-c2nnc(N3CCCCC3)s2)cc1	102	1	4	-0.1
O=C(O)CCN1C(=O)Cc2ccccc2C1=O	22*	-25	6	-0.85
O=C(OCc1ccccc1F)c1ccc(O)cc1	102	nt	0	-0.25
O=C(N1CCC(O)(c2cccnc2)CC1)C12CC3CC(CC(C3)C1)C2	101	25*	-1	1.1
CCOC(=O)c1sc(N)c(C(=O)OCC)c1C	79*	-5	nt	0.5
O=C1N=c2ccccc2=C1c1c(O)n(-c2cccc(F)c2)[nH]c1=O	99	-6	88*	-0.5
CC(C)(C)N1CSC(=S)N(Cc2ccco2)C1	101	-49	74	-7.9*
OCCCN=Cc1ccc(Cl)cc1Cl	100	-74	-11	0.75
CCn1cc(C(=O)O)c(=O)c2cc(F)c(N3CCN(C(C)=O)CC3)cc21	109	-10	107	-3*
CCc1cccc2c1=NC(=O)C=2c1c(C)[nH]n(-c2ccccc2)c1=O	97	-4	85*	-0.6
CN(C)c1ccc(NC(=O)CSc2nc(N)cc(=O)[nH]2)cc1	99	28*	7	-0.05
CCOC(=O)c1sc(N=NC2=C(O)CCCC2=O)c(C(=O)OCC)c1C	42*	-40	14	0.75
O=c1oc2c3ccccc3oc(=O)c2c2ccccc12	99	-3	22	0.25
COC(=O)c1nnn(-c2nonc2N)c1CSC#N	102	5	74*	-0.05
O=C(Cn1cnc2ccccc2c1=O)N1CCc2ccccc21	106	8	-30	0.65
SMILES	Polio RdRp inh	Mtb MenB inh	Mtb MbtI inh	AID504770
CCc1nnc(SCC(=O)N(CC)c2ccccc2)c2cc3oc(C)cc3n12	111	nt	nt	nt
O=C(O)CCCC(=O)c1ccccc1	96	-12	4	0.25
COC(=O)C1=C(C)N=c2s/c(=C/c3ccco3)c(=O)n2C1c1ccc(OC)cc1 (stereo not given)	102	-40	-2	-0.45
CCC(CC)NC(=O)COc1ccc(Cl)cc1Cl	101	nt	-4	0.15
CCN(CC)C(=S)C(=O)Nc1cc(C(F)(F)F)cc(C(F)(F)F)c1	86*	-26	nt	0.7
CC(C)N(CC(N)=O)C(=O)Cc1ccc(Cl)cc1	100	-9	0	0.3
O=S1(=O)CCN(Cc2cccc(C(F)(F)F)c2)CC1	nt	nt	nt	-2.7*
CCc1ccc(C=C2C(=O)N(C)C(=S)N(C)C2=O)cc1	98	-73	99*	0.2
O=C(O)c1ccccc1CSc1nc2ccccc2[nH]1	96	4	56*	0.6
O=C1NC(=O)C(=C2CCCCC2)S1	105	-36	86*	0.15
N#Cc1c2c(c(-n3cnc4ccccc43)n3c1nc1ccccc13)CCCC2	102	-4	-6	-0.9
C=CCN(CC=C)C(=O)C1CCN(Cc2cc(Br)c(O)c(OC)c2)CC1	104	-32	6	0.85
Cc1cc(N)cc2[nH]c(-c3ccc(N)cc3)nc12	66*	-7	nt	0.8
C/C(=N\NC(N)=S)c1ccc(O)cc1	104	-24	32	-1.2
COc1ccc(-c2csc(=Nc3cc(C(=O)O)ccc3C)o2)cc1	86*	-14	nt	-0.65
CCCNC(=O)Nc1cn(CC(C)C)c(=O)c2ccccc12	16*	1	120	-0.9
COc1ccc([C@H]2NC(=O)C(=C=[N-])C(=O)[C@@H]2[n+]2ccccc2)cc1	37*	-16	nt	0.45
CSC(=S)N(c1ccccc1)c1ccccc1	102	nt	-7	0.45
CC1=CC(=O)C=C(C)C1=NS(=O)(=O)c1ccccc1	103	-11	96*	2
N#CSc1ccc2nc(N)sc2c1	94	1	53*	-1.4
O=C1N=C(N2CCOCC2)SC1=C1CCCCC1	101	-20	-4	-0.85
S=c1[nH]nc(Cc2ccccc2)n1Cc1ccccc1	103	-6	62*!	0
COc1cccc(-n2cc(C(=O)N3CCN(C4CCCCC4)CC3)c3ccccc3c2=O)c1	104	-30	-21	1.9
Cc1sc(NC(=O)C(C)Oc2ccc(Cl)cc2Cl)c(C(N)=O)c1C (stereo not given)	75*	-23	nt	1.5
O=S(=O)(Cc1ccccc1)c1nnnn1-c1ccccc1	nt	nt	-6	0.5
SMILES	Polio RdRp inh	Mtb MenB inh	Mtb MbtI inh	AID504770
COc1ccccc1CC(=O)Nc1cccc(C)n1	100	40*	1	0.25
CCc1ccccc1OC(=O)c1ccc2c(c1)OCO2	98	-6	-1	-0.7
O=C(c1cccnc1NCCc1ccccc1)N1CCCC1	103	-59	30	1.2
O=C(NCc1ccc(-c2nc3ncccc3o2)cc1)c1ccc(Cl)cc1	102	13	28	-0.1
CC(C(=O)N1CCCC1)N1CCN(c2ccc(F)cc2)CC1 (stereo not given)	98	41*	-4	-0.05
O=C(Nc1ccc(-n2nncc2-c2ccccc2)cc1)c1ccc(F)cc1	nt	nt	nt	-0.25
CC(=O)Nc1ccccc1OCCOc1ccccc1NC(C)=O	nt	nt	nt	-0.35
O=C1OC(Cc2ccccc2Cl)c2cc[nH]c(=O)c21 (stereo not given)	102	1	nt	-0.05
S=C(NC1CCCCC1)C(=S)NC1CCCCC1	82*	10	37	2.1
O=C(Nc1nnc(-c2ccccc2)o1)c1cccc(C(F)(F)F)c1	nt	nt	nt	0.1
Cc1cc(NC(=S)N(C)C)ccc1Br	97	-5	96*	1.9
COC(=O)c1c(NC(=O)CCCOc2cccc(C)c2)sc2c1CCC2	101	nt	nt	nt
CC1(C)Nc2ccccc2C(=O)N1c1ccccc1	102	43*	90	0.75
CC(C)(C)c1cc(O)c(O)c(Br)c1	98	23	101*	0.1
CC(C)Cn1cc(NC(=O)NCc2ccccc2)c2ccccc2c1=O	12*	nt	nt	nt
